ABHD5-PLIN5 inh – ABHD5-PLIN5 interaction inhibitors, primary screen, cell lysate, split luciferase complementation, luminescence | Perilipin-5 (Homo sapiens) + 1-acylglycerol-3-phosphate O-acyltransferase ABHD5 (Homo … | Split G. princeps luciferase complementation, 4 h | hit rate 0.78% among 360,000 | inhibition, % at 4 µM | AID 602281, 2012;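 active = inhibition above the mean inhibition across every tested compound plus 3 SD, cut at about 22% in these data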
Target sequence (Q00G26 whole entry, looked up): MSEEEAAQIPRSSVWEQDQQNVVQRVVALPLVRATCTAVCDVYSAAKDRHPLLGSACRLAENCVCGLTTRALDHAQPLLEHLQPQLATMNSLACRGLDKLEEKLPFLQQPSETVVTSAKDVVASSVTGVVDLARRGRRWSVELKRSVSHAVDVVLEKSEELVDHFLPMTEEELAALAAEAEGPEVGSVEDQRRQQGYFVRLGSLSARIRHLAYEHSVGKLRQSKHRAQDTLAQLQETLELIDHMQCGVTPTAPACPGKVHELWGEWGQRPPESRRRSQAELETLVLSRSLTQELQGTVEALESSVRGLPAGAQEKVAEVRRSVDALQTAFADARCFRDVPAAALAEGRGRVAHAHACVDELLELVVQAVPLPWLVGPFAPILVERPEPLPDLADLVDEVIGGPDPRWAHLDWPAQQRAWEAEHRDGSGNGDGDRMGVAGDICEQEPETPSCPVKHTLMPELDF
Target sequence (Q8WTS1 whole entry, looked up): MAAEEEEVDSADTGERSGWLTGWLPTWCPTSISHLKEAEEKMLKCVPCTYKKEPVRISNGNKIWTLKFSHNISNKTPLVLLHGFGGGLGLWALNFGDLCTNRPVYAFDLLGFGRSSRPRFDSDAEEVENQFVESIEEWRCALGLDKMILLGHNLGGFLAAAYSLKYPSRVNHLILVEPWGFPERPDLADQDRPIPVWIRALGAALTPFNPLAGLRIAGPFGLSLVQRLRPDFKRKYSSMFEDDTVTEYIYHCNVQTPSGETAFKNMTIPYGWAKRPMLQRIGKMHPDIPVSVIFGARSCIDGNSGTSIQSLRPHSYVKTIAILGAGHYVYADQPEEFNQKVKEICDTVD
KKLEB cytotox – cytotoxicity in KKLEB CF airway cells, primary screen, cytotoxicity control for CF NF-kB inhibitor project, cell-based, uHTS, fluorescence assay plates; AID 602141, 2011; KKLEB CF airway cells viability, ATPlite luminescence, overnight; active compounds read low; cells stimulated with P. aeruginosa culture filtrate; hit rate 0.36% among 360,000; activity change (cytotoxicity), % at 5 µM;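 active = corrected activity change at or below -50% at 5 µM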
CF NFkB inh – inhibitors of PAF-induced NF-kB signaling, primary screen, cell-based, GFP fluorescence, uHTS. hit rate 0.86% among 360,000. inhibition, % at 5 µM. KKLEB NF-kB-GFP reporter, GFP fluorescence overnight;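 active = at least 50% inhibition at 5 µM, scaled per plate between neutral and stimulator controls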;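 note: PAF is a Pseudomonas aeruginosa culture filtrate used as stimulus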
Mdm2-MdmX inh – inhibitors of human Mdm2-MdmX association, primary screen, cell-based, luminescence, split luciferase, SaOS-2, uHTS. Protein Mdm4 (Homo sapiens) + E3 ubiquitin-protein ligase Mdm2 (Homo sapiens), …. SaOS-2 split-luciferase Mdm2/MdmX complementation. inhibition, % at 8 µM. hit rate 3% among 330,000. AID 485346, 2010;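 active = inhibition of at least 50% at 8 µM in the primary screen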
Peg3 promoter – Peg3 promoter-driven luciferase inhibitors, primary screen, cell-based, HeLa, luciferase luminescence. HeLa PEG-Prom luciferase reporter, overnight. hit rate 1.7% among 360,000. inhibition, % at 20 µM;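 active = inhibition of at least 50% at 20 µM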
HIF-2a inh – HIF-2a reporter inhibitors, primary screen, luminescence, 786-0 RCC cells; AID 624352, 2012; 786-0 RCC cells HIF-2a reporter, luciferase luminescence, overnight; inhibition, % at 18.8 µM; hit rate 0.72% among 360,000;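 active = inhibition of the luminescence signal of 40% or more relative to plate controls, in a single-dose primary screen at 18.75 µM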
ABHD5-PLIN5 conf – ABHD5-PLIN5 interaction inhibitors, confirmation, biochemical, luminescence; shares compounds with ABHD5-PLIN5 inh; inhibition, % at 4 µM; hit rate 67% among 2,200; in the data active = inhibition above about 23%
HNF4 split-luc – HNF4 dimerization inhibitors, counter-screen for ABHD5-PLIN5 interaction inhibitor project, biochemical, split-luciferase complementation, luminescence; hit rate 77% among 2,200; AID 651674, 2012; shares compounds with ABHD5-PLIN5 inh; inhibition, % at 4 µM;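 active = mean inhibition across replicate wells exceeding the computed hit threshold, cut at about 13% in these data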;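 note: light from luciferase halves that rejoin when HNF4 fusion proteins dimerize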
Each line names hits and unclear results; the compound was inactive in the other large screens (follow-up assays come after a bar, where shown); ! = not confirmed by another sample. Sampled rows, rich in hits. Any-hit rate of the full collection: about 4.6%.

O=C(COc1ccccc1Cl)Nc1ccc(N2CCCC2)cc1	ABHD5-PLIN5 inh 26.1 | ABHD5-PLIN5 conf 44.7 | HNF4 split-luc inactive
O=C(NC1CCCN(Cc2ccccc2F)C1)C1CCC1 (stereo not drawn)	none
CCCCOCCCNC(=O)C[C@@H]1C[C@@]2(C(=O)OCC)CCC=C2N(Cc2ccccc2)C1=O	none (no result: KKLEB cytotox, CF NFkB inh, Mdm2-MdmX inh, Peg3 promoter)
Cc1ccc(CNC(=O)C2CCN(S(=O)(=O)c3ccc4c(c3)CC(C)N4C(=O)C3CCC3)CC2)o1 (stereo not drawn)	none
O=C(Nc1ccc(C(=O)NCCCN2CCN(c3ccc(F)cc3)CC2)cc1)C1=CSCCO1	none
COc1cc(/C=C/C(=O)c2ccc(F)cc2)cc(OC)c1OC	ABHD5-PLIN5 inh 38 | ABHD5-PLIN5 conf 68 | HNF4 split-luc 53
COc1cccc2c1O/C(=N\O)C(C(=O)Nc1cccc(Br)c1)C2 (stereo not drawn)	none (no result: Mdm2-MdmX inh)
O=C1C=CC(=Nc2ccc3c(c2)Cc2cc(F)ccc2-3)O1	ABHD5-PLIN5 inh 29 (no result: Mdm2-MdmX inh) | ABHD5-PLIN5 conf 33 | HNF4 split-luc 60
CC1(O)C(=O)C=C2C=C(c3ccc(C#N)cc3)OC=C2C1=O (stereo not drawn)	none (no result: ABHD5-PLIN5 inh, KKLEB cytotox, CF NFkB inh, Peg3 promoter, HIF-2a inh)
CN1CCn2cnc(C(=O)Nc3ccc(Cl)cc3)c2C1=O	none (no result: Mdm2-MdmX inh)
CCS(=O)(=O)N1Cc2cc(C(=O)NCC3CC3)nc(-c3cccc(-c4cccnc4)c3)c2[C@@H]1CCO	none (no result: KKLEB cytotox, CF NFkB inh, Mdm2-MdmX inh, Peg3 promoter)
C=CCNc1oc(-c2cccc(Cl)c2)nc1C#N	ABHD5-PLIN5 inh 24 | ABHD5-PLIN5 conf 47 | HNF4 split-luc 41
CC(C)(C)n1nnnc1C1c2ccccc2C(=O)N1CCc1c[nH]c2ccccc12 (stereo not drawn)	none (no result: KKLEB cytotox, CF NFkB inh, Mdm2-MdmX inh, Peg3 promoter)
CCCC(=O)N(C1CC(C)C(C#N)(C#N)C1(C#N)C#N)N(C)C (stereo not drawn)	ABHD5-PLIN5 inh 36, Peg3 promoter 107, HIF-2a inh 86 | ABHD5-PLIN5 conf 59 | HNF4 split-luc 101
CCn1cc(CN2CCC(C(=O)Nc3cccc(-c4cccc(F)c4)c3)CC2)cn1	none
CCOC(=O)COc1ccc(Br)cc1/C=C/c1[nH]c(=O)[nH]c(=O)c1[N+](=O)[O-]	ABHD5-PLIN5 inh 65 | ABHD5-PLIN5 conf 76 | HNF4 split-luc 85
CCN(CC)CCNC(=O)CSc1c2c(nc3cc(Cl)ccc13)CCCC2	ABHD5-PLIN5 inh 33, Peg3 promoter 78 | ABHD5-PLIN5 conf 46 | HNF4 split-luc 41
COc1cc(/C=C/C(=O)O)cc(OC)c1OC	none
O=C(Nc1cccc(N2C(=O)C=CC2=O)c1)c1cccs1	ABHD5-PLIN5 inh 30, Peg3 promoter 92 | ABHD5-PLIN5 conf 48 | HNF4 split-luc 96
COc1ccc(N(CC(=O)Nc2ccc(OC)cc2OC)S(=O)(=O)c2ccccc2)cc1	none
C#CCNC(=O)C1=C[C@H](C2CCCCC2)[C@@H](CCCO)[C@H](OCC)O1	ABHD5-PLIN5 inh 101 | ABHD5-PLIN5 conf inactive | HNF4 split-luc inactive
COc1ccc(OCC(=O)O/N=C(\N)Cc2cccs2)cc1	none
Cc1ccc2oc(=O)c3cc(C(=O)NCCCN4CCN(C)CC4)sc3c2c1	none
COc1ccccc1N=CC=C1OC(C)(C)C(C)(C)O1	ABHD5-PLIN5 inh 37 | ABHD5-PLIN5 conf inactive | HNF4 split-luc inactive
O=C1OC(/C(=C\Nc2cc(Cl)ccc2O)[N+](=O)[O-])c2ccccc21 (stereo not drawn)	ABHD5-PLIN5 inh 62.4 | ABHD5-PLIN5 conf inactive | HNF4 split-luc 49.8
Cc1ccc(S(=O)(=O)Nc2cc(C)cc(CCNC=O)c2C)cc1	none (no result: Mdm2-MdmX inh)
N/C(=N\OC(=O)c1cc(Br)ccc1Cl)c1ccccn1	none
O=C(O)c1ccccc1-c1c2cc(I)c(=O)c(I)c-2oc2c(I)c(O)c(I)cc12	ABHD5-PLIN5 inh 30! | ABHD5-PLIN5 conf inactive | HNF4 split-luc inactive
CCCCC#Cc1cncc(C(=O)N/N=C/c2cccc(OC)c2)c1	none
Cc1cccc(N(C)c2ncnc3onc(-c4ccc(F)cc4)c23)c1C	none
C=CC(=O)N1C/C(=C/c2ccc(Cl)cc2)C(=O)/C(=C\c2ccc(Cl)cc2)C1	ABHD5-PLIN5 inh 94.3, KKLEB cytotox -97.3, CF NFkB inh 87.3, Peg3 promoter 103.4, HIF-2a inh 83.5 (no result: Mdm2-MdmX inh) | ABHD5-PLIN5 conf 104.1 | HNF4 split-luc 109.6
O=C1OC(/C(=C\Nc2ccc(F)cc2F)[N+](=O)[O-])c2ccccc21 (stereo not drawn)	ABHD5-PLIN5 inh 54.1 | ABHD5-PLIN5 conf 25.0 | HNF4 split-luc 60.6
CN(Cc1ccc(Cl)cc1)C(C(=O)NC1CCCCC1)c1ccnc2ccccc12 (stereo not drawn)	none (no result: Mdm2-MdmX inh)
Cc1ncc(CN2CCCC(C(=O)Nc3ccc(-c4ccco4)cc3)C2)n1C (stereo not drawn)	none
Cc1c(NS(=O)(=O)c2cccc(C(=O)NCc3ccco3)c2)c(=O)n(-c2ccccc2)n1C	ABHD5-PLIN5 inh 25.2 (no result: Mdm2-MdmX inh) | ABHD5-PLIN5 conf inactive | HNF4 split-luc 14.3
Cc1ccc2nc(-c3ccco3)c(CC3CCCCC3)n2c1	ABHD5-PLIN5 inh 35.0 (no result: Mdm2-MdmX inh) | ABHD5-PLIN5 conf inactive | HNF4 split-luc 21.7
CCCOC(=O)c1c(-c2ccc(OC)cc2)oc2ccc(-c3ccc(OC)nc3)cc12	none
Cc1cc(C)cc(C(O)c2ncc(-c3ccc(C(F)(F)F)cc3)[nH]2)c1 (stereo not drawn)	none (no result: Mdm2-MdmX inh)
COc1ccc(-c2cn(-c3ccc(C)c(C)c3)c(=S)[nH]2)cc1OC	none
Cc1cc2nc(/C(C#N)=C\c3ccc(-c4ccccc4C(=O)O)o3)[nH]c2cc1C	none
O=C(NC1CCN(Cc2ccccc2)C1)c1cc(COc2ccc(F)cc2F)on1 (stereo not drawn)	none
Cc1ccc(CNC(=O)CCc2nnc(Cc3ccc(-c4ccccc4)cc3)o2)o1	ABHD5-PLIN5 inh 28 | ABHD5-PLIN5 conf inactive | HNF4 split-luc inactive
CC(C)(C=O)C1=CC(=O)c2ccccc2C1=O	ABHD5-PLIN5 inh 34, Peg3 promoter 108, HIF-2a inh 42 (no result: Mdm2-MdmX inh) | ABHD5-PLIN5 conf 81 | HNF4 split-luc 103
CCN(CC)CCOCCOC(=O)C1(c2ccccc2)CCCC1	ABHD5-PLIN5 inh 58 | ABHD5-PLIN5 conf 77 | HNF4 split-luc 36
CC1CCCC(C)N1C(=O)COC(=O)/C=C/c1ccc(Br)o1 (stereo not drawn)	none
COCCNC(=O)/C(C#N)=C/c1ccc(N2CCOCC2)o1	none
O=C(/C=C/c1ccco1)c1ccc(O)cc1	none (no result: ABHD5-PLIN5 inh, KKLEB cytotox, CF NFkB inh, Peg3 promoter, HIF-2a inh)
CCN(CC)S(=O)(=O)c1cccc(C(=O)OCC(=O)NCCN2C(=O)CSC2=O)c1	none

Compound activity deposited in PubChem by several laboratories.
